Consider nine molecules from PubChem BioAssay.

Molecules are shown by their SMILES. Calls of active or inactive are those of the source. Unless noted, how the calls were made is not given here.

The nature of experiment [1]: HepG2 liver cancer cell viability effects, profiling panel, resazurin fluorescence, 24 h, PK04 Diversity Set (AID 1172). The following applies: higher = more signal. In general terms: The colour change of resazurin is a common sign of viable cells or microbes.
A short description of experiment [2]: basal S. cerevisiae growth modulation, no modifier, primary screen, OD600, strain BY4716, 24 h, basal condition (AID 1173). To be noted: OD600, 24 h, higher = more signal, called active from +8 up or from −8 down.
A short description of experiment [3]: MM1S myeloma cell viability, profiling panel, resazurin fluorescence, basal, 24 h, PK04 Diversity Set (AID 1174).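 Further: MM1S multiple myeloma cell line.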 The following applies: higher = more signal, called active from +8 up or from −8 down.
In experiment [4] the target is Dihydroorotate dehydrogenase (quinone), mitochondrial (Plasmodium falciparum (isolate 3D7)) (UniProt Q08210). Put plainly: PfDHODH enzyme inhibitors, primary screen, biochemical, C-terminal His tag, absorbance 600 nm (AID 1175).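 Further: recombinant parasite enzyme with a five histidine tag at its C terminus.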 To be noted: DCIP absorbance 600 nm, higher = more signal, called active from +8 up or from −8 down.
Chain of Dihydroorotate dehydrogenase (quinone), mitochondrial (Plasmodium falciparum (isolate 3D7)) (Q08210 whole entry, looked up): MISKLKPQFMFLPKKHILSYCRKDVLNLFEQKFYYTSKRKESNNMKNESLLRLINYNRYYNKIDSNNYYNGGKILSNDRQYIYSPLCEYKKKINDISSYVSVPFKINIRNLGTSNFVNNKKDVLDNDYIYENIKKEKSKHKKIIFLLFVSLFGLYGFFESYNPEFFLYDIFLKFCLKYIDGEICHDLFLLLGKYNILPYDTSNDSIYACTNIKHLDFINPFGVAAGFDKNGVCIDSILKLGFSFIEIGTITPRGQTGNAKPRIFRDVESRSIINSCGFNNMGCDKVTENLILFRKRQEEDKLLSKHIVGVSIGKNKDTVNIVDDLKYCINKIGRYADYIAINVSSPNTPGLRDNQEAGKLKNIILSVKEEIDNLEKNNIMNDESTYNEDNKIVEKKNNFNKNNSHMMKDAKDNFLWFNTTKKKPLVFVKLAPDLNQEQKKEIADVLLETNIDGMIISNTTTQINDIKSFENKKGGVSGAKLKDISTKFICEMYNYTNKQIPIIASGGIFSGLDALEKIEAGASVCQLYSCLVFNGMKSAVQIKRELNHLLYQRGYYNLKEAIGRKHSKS
A short description of experiment [5]: P. aeruginosa biofilm formation inhibitors, primary screen, strain PAO1, LB-PBS medium, absorbance 600 nm (AID 1176). The following applies: P. aeruginosa PAO1 growth/biofilm, A600, 12 h; higher = more signal.
Experiment [6] can be described thus: S. cerevisiae RM11-1a growth modifiers, primary screen, strain RM11-1a, OD600, basal, 24 h (AID 1177).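 Further: cultures grown under basal conditions with no added stressor.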 The following applies: OD600, 24 h, higher = more signal, called active from +8 up or from −8 down.
A short description of experiment [7]: E. coli acrAB mutant growth effects, primary screen, E. coli filamentation inducers, strain DRC39, OD650, 24 h (AID 1178).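 Further: growth measured as culture turbidity by optical density at 650 nm.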 The following applies: higher = more signal, called active from +8 up or from −8 down.
Experiment [8] is described as follows: E. coli acrAB mutant growth effects, primary screen, E. coli filamentation inducers, strain DRC39, OD650, 48 h (AID 1179).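 Further: screen aims at cell division blockers that make cells filament.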 The following applies: E. coli DRC39 delta-acrAB growth, higher = more signal, called active from +8 up or from −8 down.
Experiment [9] can be described thus: RPMI8226 myeloma cell viability, profiling panel, resazurin fluorescence, basal, 24 h, PK04 Diversity Set (AID 1180).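 Further: RPMI8826 multiple myeloma cell line at 5000 cells per well.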 The following applies: higher = more signal.
Experiment [10] addresses E3 ubiquitin-protein ligase XIAP (Homo sapiens) (UniProt P98170). Put plainly: XIAP binders, primary screen, biophysical, small-molecule microarray, fluorescence 635 nm (AID 1181).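 Further: score merges 667 nm emission and signal to noise over triplicate slides.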 To be noted: small-molecule microarray binding, higher = more signal.
Experiment [11] has as its system XIP peptide (Xip251-270) binding. Put plainly: small-molecule binders of XIP peptide, primary screen, biochemical, small-molecule microarray, fluorescence 635/667 nm, 0.1 µg/mL protein (AID 1182). To be noted: fluorescent protein binding, 635 nm, higher = more signal, called active from +8 up or from −8 down.
Experiment [12] concerns XIP peptide (Xip251-270). Nature of the experiment: small-molecule binders of XIP peptide, primary screen, biochemical, small-molecule microarray, fluorescence 635/667 nm, 0.5 µg/mL protein (AID 1183). To be noted: small-molecule microarray binding, fluorescence 635 nm; higher = more signal.
The nature of experiment [13]: Plasmodium falciparum growth inhibition, primary screen, strain 3D7, DAPI fluorescence, 100 nL (AID 1184).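 Further: parasites grown inside human red blood cells in medium with human serum.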 The following applies: P. falciparum 3D7 growth, 3 d, higher = more signal.
The target in experiment [14] is Homeobox protein Hox-A13 (Mus musculus) (UniProt Q62424). Put plainly: inhibitors of HoxA13-DNA binding, primary screen, biochemical, fluorescence polarization, labeled oligonucleotide (AID 1185). To be noted: 15 min, higher = more signal, called active from +8 up or from −8 down. (In fluorescence polarisation assays a small probe gives low polarisation when free and higher when bound to something large.)
Chain of Homeobox protein Hox-A13 (Mus musculus) (Q62424 whole entry, looked up): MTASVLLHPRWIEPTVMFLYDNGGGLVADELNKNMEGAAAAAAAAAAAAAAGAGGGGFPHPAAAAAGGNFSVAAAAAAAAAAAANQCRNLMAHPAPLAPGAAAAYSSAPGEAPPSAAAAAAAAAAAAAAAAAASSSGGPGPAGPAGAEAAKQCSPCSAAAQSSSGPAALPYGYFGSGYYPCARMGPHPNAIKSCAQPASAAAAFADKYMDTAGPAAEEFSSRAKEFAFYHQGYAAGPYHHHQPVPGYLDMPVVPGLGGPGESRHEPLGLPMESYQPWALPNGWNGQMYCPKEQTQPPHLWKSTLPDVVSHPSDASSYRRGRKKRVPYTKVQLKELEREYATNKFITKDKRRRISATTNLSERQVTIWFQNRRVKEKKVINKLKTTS

A short description of experiment [15]: inhibitors of hydroxyurea-induced Chk1 phosphorylation, primary screen, imaging, HeLa, phospho-Chk1 antibody, percent positive cells (AID 1186). To be noted: hydroxyurea-induced phospho-Chk1 immunofluorescence imaging, higher = more signal.
Experiment [16] in a line: inhibitors of hydroxyurea-induced Chk1 phosphorylation, primary screen, imaging, HeLa, phospho-Chk1 nuclear intensity (AID 1187). The following applies: hydroxyurea-induced phospho-Chk1 immunofluorescence imaging, higher = more signal.

Chain of E3 ubiquitin-protein ligase XIAP (Homo sapiens) (P98170 whole entry, looked up): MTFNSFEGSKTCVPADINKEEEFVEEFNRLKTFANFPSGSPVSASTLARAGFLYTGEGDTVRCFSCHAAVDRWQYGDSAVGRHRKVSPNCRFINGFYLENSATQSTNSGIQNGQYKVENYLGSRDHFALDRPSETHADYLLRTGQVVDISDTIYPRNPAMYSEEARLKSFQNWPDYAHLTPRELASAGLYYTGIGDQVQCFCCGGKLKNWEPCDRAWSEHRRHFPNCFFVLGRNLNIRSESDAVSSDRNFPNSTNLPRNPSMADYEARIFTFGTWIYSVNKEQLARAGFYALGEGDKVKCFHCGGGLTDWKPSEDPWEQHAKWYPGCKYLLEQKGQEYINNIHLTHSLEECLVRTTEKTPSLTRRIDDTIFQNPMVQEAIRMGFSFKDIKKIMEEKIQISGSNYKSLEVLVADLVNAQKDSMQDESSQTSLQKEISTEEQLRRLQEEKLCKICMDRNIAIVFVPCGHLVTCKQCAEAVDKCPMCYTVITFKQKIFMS

On to `[N-]=[N+]=Nc1ccccc1[C@@H]1OC(c2ccc(OCCCO)cc2)=N[C@]1(Cc1ccccc1)C(=O)O`, for which the z-score in experiment [1] was 0.841; in experiment [2] it was 0.307 (inactive); in [3], 0.492 (inactive); in experiment [5] it was -0.664 (inactive); in experiment [6], 2.5 (inactive); in [7] it was 2.46 (inactive). The z-score in experiment [8] was 0.921 (inactive); in [9], 0.514; in experiment [13], -1.85; in [14], -4.29 (inactive); in experiment [15] it was -0.178 (inactive); in [16], 0.168 (inactive). Besides, the composite z-score was 1.72 (inactive) in [4], 0.0269 in experiment [10], 0.315 (inactive) in experiment [11] and 0.721 in experiment [12].
As to `CO[C@H]1O[C@H](CO)[C@@H](OC(=O)Nc2ccc(Br)cc2)[C@@H]2OC(=O)[C@@H](Cc3ccccc3)C/C=C/C[C@H](Cc3ccccc3)C(=O)O[C@@H]12`, the z-score in experiment [1] was -1.2; in experiment [2], -0.0671 (inactive); in experiment [3], -3.25 (inactive); in experiment [5], 0.193 (inactive); in [6], 1.59 (inactive); in experiment [7], 0.547 (inactive). Further, the z-score was 0.347 (inactive) in [8]; -4.07 in [9]; -0.683 in [13]; -1.27 (inactive) in [14]; -0.324 (inactive) in experiment [15]; 0.406 (inactive) in experiment [16]. The composite z-score is -1.25 (inactive) in experiment [4], 0.289 in experiment [10], 0.491 (inactive) in experiment [11] and 0.693 in experiment [12].
On to `C=C[C@@H](OC)[C@H](OC(=O)Nc1ccc(OC)cc1)c1ccc(O)c(F)c1`, for which the z-score in [1] was -0.902; in experiment [2], -6.91 (inactive); in [3], -0.967 (inactive); in experiment [5] it was 0.741 (inactive); in experiment [6], -0.175 (inactive); in experiment [7] it was 0.146 (inactive). Moreover, the z-score in [8] was -0.355 (inactive); in [9] it was -0.877; in [13], -0.825; in [14], -2.8 (inactive); in experiment [15], -0.528 (inactive); in experiment [16] it was -1.17 (inactive). For the same molecule, the composite z-score is -1.1 (inactive) in experiment [4], 0.252 in experiment [10], 0.65 (inactive) in experiment [11] and 0.741 in experiment [12].
Consider `COc1cc(NN2C(C(O)c3ccco3)C=CC3C(=O)N(C)C(=O)C32)cc(OC)c1OC` (centres undefined), for which the z-score in experiment [1] is -1.41; in [2], 0.753 (inactive); in experiment [3], -1.76 (inactive); in experiment [5] it was 0.711 (inactive); in [6] it was 0.322 (inactive); in [7] it was -1.02 (inactive). In addition, the z-score was -0.941 (inactive) in experiment [8]; -1.98 in experiment [9]; -0.188 in experiment [13]; -3.41 (inactive) in experiment [14]; 0.476 (inactive) in experiment [15]; 0.18 (inactive) in [16]. Moreover, the composite z-score in [4] is -0.139 (inactive); in experiment [10], 0.391; in experiment [11] it was -0.0656 (inactive); in experiment [12], -0.423.
Regarding `CCOC(=O)C=Cc1cccc(C)c1O`, the z-score was -0.156 in [1]; -10.7 (active) in [2]; -0.753 (inactive) in experiment [3]; 0.0236 (inactive) in experiment [5]; -4.67 (inactive) in experiment [6]; 0.0457 (inactive) in [7]. In addition, the z-score is -0.944 (inactive) in [8]; -0.529 in [9]; -1.44 in [13]; 0.534 (inactive) in experiment [14]; -0.193 (inactive) in [15]; 0.0058 (inactive) in [16]. Moreover, the composite z-score in experiment [4] is -0.892 (inactive); in experiment [10], 0.0533; in [11] it was 2.79 (inactive); in experiment [12] it was 0.159.
Regarding `COC(=O)c1c(CC[C@@H](CO)NC(=O)N[C@@H](C)Cn2cc(-c3ccccn3)nn2)oc(C(C)=O)c1C(=O)OC`, the z-score in experiment [1] is -0.962; in experiment [2], -0.369 (inactive); in experiment [3] it was 0.0168 (inactive); in experiment [5], -0.109 (inactive); in experiment [6] it was -0.37 (inactive); in experiment [7], -0.207 (inactive). For the same molecule, the z-score is -0.605 (inactive) in experiment [8]; -0.921 in experiment [9]; -1.89 in experiment [13]; 0.452 (inactive) in experiment [14]; -0.207 (inactive) in experiment [15]; 0.363 (inactive) in [16]. Moreover, the composite z-score is -2.74 (inactive) in [4], 0.0808 in experiment [10], 1.29 (inactive) in experiment [11] and 0.881 in [12].
`COCCOC(=O)N1C(=O)[C@@]2(c3cc(C#CC4(O)CCCCCC4)ccc31)[C@H](C(=O)Nc1nc3ccccc3s1)[C@H]1C(=O)O[C@H](c3ccccc3)[C@H](c3ccccc3)N1[C@@H]2c1ccc(O)cc1`: the z-score in experiment [1] was -0.0328; in [2], -0.873 (inactive); in experiment [3], -0.858 (inactive); in experiment [5] it was 0.598 (inactive); in experiment [6] it was 1.24 (inactive); in [7] it was 0.487 (inactive). Also, the z-score in experiment [8] was 0.613 (inactive); in experiment [9], -0.945; in [13], 0.219; in [14], -1.09 (inactive); in experiment [15], -0.205 (inactive); in [16] it was 0.0486 (inactive). In addition, the composite z-score is -1.03 (inactive) in [4], -0.0274 in [10], 0.479 (inactive) in experiment [11] and 0.817 in [12].
With `CN(C)C(=O)[C@]1(Cc2ccccc2CN=[N+]=[N-])N=C(c2ccc(OCCCO)cc2)O[C@@H]1c1ccccc1`, the z-score in experiment [1] was 0.747; in experiment [2] it was -0.948 (inactive); in experiment [3], -0.535 (inactive); in experiment [5] it was -0.137 (inactive); in [6], 0.787 (inactive); in experiment [7], 0.294 (inactive). The z-score in experiment [8] was -0.296 (inactive); in [9], -1.16; in experiment [13], -2.78; in experiment [14], -6.11 (inactive); in experiment [15], -0.52 (inactive); in experiment [16] it was -0.266 (inactive). Besides, the composite z-score in experiment [4] is -0.366 (inactive); in experiment [10], -0.127; in experiment [11], 0.908 (inactive); in experiment [12] it was 0.738.
Turning to `NC(=O)[C@@]1(Cc2ccccc2)COC(c2ccc(OCCCO)cc2)=N1`, the z-score was -0.101 in experiment [1]; 0.539 (inactive) in [2]; 0.153 (inactive) in experiment [3]; -0.0304 (inactive) in experiment [5]; 1.58 (inactive) in experiment [6]; 2.1 (inactive) in [7]. Moreover, the z-score in experiment [8] is 0.595 (inactive); in experiment [9] it was -0.0366; in [13], 0.0597; in [14], -2.25 (inactive); in [15], 0.279 (inactive); in experiment [16], 0.382 (inactive). Also, the composite z-score is 1.86 (inactive) in experiment [4], -0.0559 in experiment [10], 0.198 (inactive) in experiment [11] and -0.959 in [12].
